# Assay results taken from PubChem BioAssay (NCATS).
# Records with an inconclusive call do not appear. The source made the active and inactive calls. The call rests on the fitted dose curve; in most records, active means well fitted cell-killing curve with a large enough effect; inconclusive means small, poorly fitted or top-dose-only effect; inactive means flat fitted curve, though single readings scatter.
# Assay: NCATS anti-infectives library activity on HEK293 viability as a counter-qHTS vs the C. elegans viability qHTS (AID 1745854)
# Details: HEK293 viability counter-screen; series mostly up to 41.8 µM; activity change, negative = cytotoxicity: at the top concentration
# Excerpt: Assay Development and Screening Technology Laboratory (ADST)
# National Center for Advancing Translational Sciences (NCATS), Rockville, MD
# National Institute of Health (NIH), Bethesda, Maryland
# Caenorhabditis elegans has helped elucidate the evolutionarily conserved genetics underlying pathways and cellular processes implicated in human disease and may be ideally positioned to reveal novel pharmacological properties of exiting drugs. The organism's short life cycle and microscopic size is applicable to the technical requirements of high-throughput screening. Here a quantitative high-throughput screening (qHTS)-based forward chemical biology platform has been developed using C. elegans. 384-well microtiter plate laser scanning cytometry was used in the rapid detection and quantification of the fluorescent protein-encoded phenotype to score worm viability. In a proof-of-concept study, the pharmacological qHTS profile obtained from a library of 643 anti-infective compounds.
# 1. Inglese, J., Auld, D. S., Jadhav, A., Johnson, R. L., Simeonov, A., Yasgar, A., Zheng, W., and Austin, C. P. (2006) Quantitative high-throughput screening: A titration-based approach that efficiently identifies biological activities in large chemical libraries, P Natl Acad Sci USA 103, 11473-11478.
# 2. Auld, D. S., Johnson, R. L., Zhang, Y. Q., Veith, H., Jadhav, A., Yasgar, A., Simeonov, A., Zheng, W., Martinez, E. D., Westwick, J. K., Austin, C. P., and Inglese, J. (2006) Fluorescent protein-based cellular assays analyzed by laser-scanning microplate cytometry in 1536-well plate format, Method Enzymol 414, 566-589.
# 3. Zuck, P., Lao, Z., Skwish, S., Glickman, J. F., Yang, K., Burbaum, J., and Inglese, J. (1999) Ligand-receptor binding measured by laser-scanning imaging, Proc Natl Acad Sci U S A 96, 11122-11127.
# PROTOCOL TABLE (as described by Inglese J, Shamu CE and Guy RK. 2007)
# SEQUENCE No. (e.g., 1, 2, 3, etc.); […] (e.g., C. elegans, Compounds, Incubation, Read, etc.); VALUE and DESCRIPTION.
# 1. Compounds. Library compounds and digitonin control added at 25 nL per well to 7 assay ready 1536-well Greiner white/solid bottom high base, TC plates and two DMSO control plates, transferred by Echo acoustic dispenser.
# 2. Cells. Seed 1500 HEK293 per well in 6 uL into assay ready Greiner 1536-well plates.
# 3. Incubation. Incubate plated cells with compounds at 37C in 5% CO2, 95% RH for 24 hr.
# 4. Reagent. Add 4 uL of CellTiter-Glo reagent from Promega per well of Greiner 1536-well plates with BioRAPTR FRD.
# 5. Incubation. Incubate treated cells at room temperature for 10 min., protect from light.
# 6. Detector. CellTiter-Glo luminescence measured using CCD-based camera (Viewlux) with settings as follows: Exposure, 1 sec; Gain, High; Speed, Slow; Binning, 2X.
# NOTES (numbers refer to Sequence numbers above; values are from representative experiments)
# 1. NIH Anti-Infectives library pre-dispensed into 7 assay ready 1536-well Greiner white/solid bottom high base, TC plates with Echo 555 acoustic dispenser. Most compounds dispensed at 10 mM high concentration and plated in 7-pt 1:5 inter-plate titration at 25 nl / well for a final assay concentration range of 41.7 uM - 2.7 nM. Two 1536-well Greiner assay plates of DMSO plated as screening controls to be read at the beginning and the end of the screen. Controls included DMSO vehicle control added at 25 nl/well to each well of column 1 and […] (83.3 uM final assay concentration), and Digitonin titrated 1:2 at 25 nl/ well to column 4 in duplicate for a final assay concentration range of 83.3 uM - 2.5 nM.
# 2. HEK293 cells grown for 48 hr in one T175 culture flask in DMEM high glucose media supplemented with 10% FBS and 1% Pen/Strep antibiotic. Cells trypsinized and diluted in 10 ml supplemented media, strained through 40 µm cell strainer, and diluted to a total volume of 40 ml with supplemented media. […]
# On the % scale 0 is the no-effect control and ±100 the full control effect.
row,SMILES,"activity change, negative = cytotoxicity"
1,Nc1ccc(F)cc1NC(=O)c1ccc(CNC(=O)/C=C/c2cccnc2)cc1,25.1% (inactive)
2,CC(=O)O/N=C1/C(c2c(O)[nH]c3cc(Br)ccc23)=Nc2ccccc21,-23.1% (inactive)
3,C[C@]12CCCN1CC1=NNC(=O)c3cc(F)cc4[nH]c2c1c34,-27.5% (inactive)
4,O=C(NO)c1cnc(NC2(c3ccccc3)CC2)nc1,-5.33% (inactive)
5,COc1ccc2c(c1)[C@@H]1C[C@]1(C(=O)N1[C@@H]3CC[C@H]1CN(C)C3)Cn1c-2c(C2CCCCC2)c2ccc(C(=O)NS(=O)(=O)N(C)C)cc21,-7.5% (inactive)
6,NC(=O)c1cc(F)cc2c1C(=O)N(C1CCN(C3CCC(F)(F)CC3)CC1)C2,-2.04% (inactive)
7,[N-]=[N+]=N[C@]1(CO)O[C@@H](n2ccc(N)nc2=O)[C@@H](O)[C@@H]1O,9.75% (inactive)
8,CCC[C@H](NC(=O)[C@@H]1[C@H]2CCC[C@H]2CN1C(=O)[C@@H](NC(=O)[C@@H](NC(=O)c1cnccn1)C1CCCCC1)C(C)(C)C)C(=O)C(=O)NC1CC1,-15% (inactive)
9,O=c1c(-c2ccc(O)cc2)coc2cc(O[C@@H]3O[C@H](CO)[C@@H](O)[C@H](O)[C@H]3O)ccc12,12.8% (inactive)
10,CC[C@H](NC(=O)[C@H](C)NC)C(=O)N1C[C@@H](O)C[C@H]1Cc1c(-c2[nH]c3cc(F)ccc3c2C[C@@H]2C[C@H](O)CN2C(=O)[C@H](CC)NC(=O)[C@H](C)NC)[nH]c2cc(F)ccc12,-14.8% [at 18.2 µM] (inactive)
11,O=C(CCCCCCNC(=O)c1cnc(N(c2ccccc2)c2ccccc2Cl)nc1)NO,3.65% (inactive)
12,Nc1nc(NC2CC2)c2ncn([C@H]3C=C[C@@H](CO)C3)c2n1,-8.84% (inactive)
